# D1 antag: Antagonist of Human D 1 Dopamine Receptor: qHTS; D(1A) dopamine receptor (Homo sapiens), P21728; HEK293 TREx D1 cells, calcium flux, dopamine EC80; hits give low values; activity change, negative = inhibition, % at 10 µM; hit rate 3.2% among 360,000; AID 504652, 2011; in the data active = activity change below about -30%; note: % is set by controls: 0 for no effect and ±100 for the full control effect
# Target sequence (P21728 whole entry, looked up): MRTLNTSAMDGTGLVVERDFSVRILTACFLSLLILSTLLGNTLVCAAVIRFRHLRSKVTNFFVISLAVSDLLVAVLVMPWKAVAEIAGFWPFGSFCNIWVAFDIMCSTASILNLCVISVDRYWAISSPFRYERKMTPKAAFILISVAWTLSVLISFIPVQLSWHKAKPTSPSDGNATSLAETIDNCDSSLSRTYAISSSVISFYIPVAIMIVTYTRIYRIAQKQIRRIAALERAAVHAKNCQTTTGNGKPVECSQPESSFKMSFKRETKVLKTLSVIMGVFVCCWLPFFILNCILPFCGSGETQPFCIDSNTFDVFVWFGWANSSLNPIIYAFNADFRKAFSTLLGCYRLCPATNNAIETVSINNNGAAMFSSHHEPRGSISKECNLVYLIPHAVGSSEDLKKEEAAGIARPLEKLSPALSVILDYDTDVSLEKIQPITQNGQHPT
#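 HEK293 T-REx cells expressing inducible, force-coupled D1 receptor; no-wash Ca dye, 30–90 min RT. Cmpd → 180 s read at 1 Hz → EC80 DA → 180 s read.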
# D1 potentiator: Potentiators of Human D1 Dopamine Receptor: qHTS | D(1A) dopamine receptor (Homo sapiens), P21728 | HEK293 TREx D1 cells, calcium flux, dopamine EC20 potentiation | potentiation, % at 10 µM | hit rate 0.036% among 360,000; in the data active = potentiation above about 30%; note: 0% is about no effect
# TRPV1 PAM: HTS Assay for Compounds that Act as Potentiators of the Vanilloid Receptor 1 | TRPV1-expressing cells, Fluo-8 calcium influx, capsaicin EC20 potentiation | hit rate 0.02% among 320,000 | AID 540277, 2011 | potentiation, % at 8.33 µM; in the data active = potentiation above about 80%; inconclusive = between about 30% and that limit; note: 0% is about no effect
#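 Cells expressing TRPV1 were dye-loaded with Fluo-8 and read kinetically: 10 s baseline, 3 min after compound (agonist portion), then 2 min after EC20 capsaicin (allosteric enhancer portion). Calcium-bound dye fluorescence at 480/520 nm.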
# TRPV1 ag: HTS Assay for Compounds that Act as Agonists of the Vanilloid Receptor 1 | activation, % at 8.33 µM | hit rate 0.19% among 320,000 | Transient receptor potential cation channel subfamily V member 1 (Homo sapiens), Q8NER1 | TRPV1-expressing cells, Fluo-8 calcium influx, agonist mode; in the data active = activation above about 80%; inconclusive = between about 30% and that limit; note: 0% is about no effect
#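 Fluo-8 calcium influx in TRPV1-expressing cells, kinetic read (ex 480/em 520 nm). Compound added and read 3 min for agonist activity, followed by capsaicin at EC20 final and 2 min further read for enhancement.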
# D1 ag: Allosteric Agonists of the Human D1 Dopamine Receptor: qHTS; AID 504660, 2011; hit rate 1% among 360,000; activation, % at 2 µM; HEK293 T-REx D1 cells, calcium flux, agonist mode; D(1A) dopamine receptor (Homo sapiens), P21728; in the data active = activation above about 30%; note: 0% is about no effect
#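 Inducible HEK293 T-REx D1 cells, force-coupled to calcium signalling, were plated at 4000 cells/well with tetracycline and held overnight at 30 C. After no-wash calcium dye loading, compound-evoked calcium rise over 180 s flagged agonists.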
# Active calls of the source: *; u = inconclusive; x = no result shown. The list is not random: actives were taken first. Their share in the collection is about 4.2%.
SMILES,D1 antag,D1 potentiator,TRPV1 PAM,TRPV1 ag,D1 ag
Cc1oc(-c2ccccc2Cl)nc1CS(=O)CC(=O)N1CCN(c2cccc(C(F)(F)F)c2)CC1 (stereo not given),-1,-7,x,x,8
CCn1c(C(=O)NCc2cc(Br)ccc2OC)cc2oc3ccccc3c21,19,-3,x,x,1
Cc1cccc2sc(N(CCCN(C)C)C(=O)COc3ccccc3)nc12,1,-2,x,x,64*
CN1CCN(C(=O)c2ccc(Cl)c(S(=O)(=O)N3CCCCC3)c2)CC1,5,-3,2,0,6
COC(=O)c1ccc(NS(=O)(=O)c2ccc3[nH]c(=O)oc3c2)cc1,-30*,-12,3,1,0
COc1ccc(OCC(=O)OCC(=O)N2C(C)CCCC2C)cc1 (stereo not given),-36*,x,-1,4,14
O=C(CN1N=C(c2ccccc2)CCC1=O)NCc1ccc(F)cc1Cl,-9,-1,x,x,-2
CC1=NN(C(N)=S)C(=O)C1N=Nc1ccccc1C(=O)O (stereo not given),-4,5,2,-6,2
CCC(C)Oc1ccc(C(=O)Nc2ccc(CN3CCOCC3)cc2)cc1 (stereo not given),-12,-7,-15,4,16
COc1ccc(NC(=O)c2cccc(N3CCCS3(=O)=O)c2)cc1OC,13,-4,x,x,0
O=C(Cc1ccccc1)Nc1nc(-c2cccs2)cs1,-31*,-8,-7,94*,4
O=C1NC(=O)/C(=C/c2ccccc2OCc2ccccc2)S1,-11,-4,-9,1,5
N=c1c2c(ncn1Cc1ccco1)Oc1ccc3ccccc3c1C2c1ccccc1 (stereo not given),6,-1,4,u,2
Cc1cc(=O)oc2cc(OC(C)C(=O)Nc3nccs3)ccc12 (stereo not given),-37*,3,3,-1,3
COc1ccccc1N=C1NC(=O)/C(=C/c2ccc(N(C)C)cc2)S1,-22,-7,4,29,108*
COc1ccc(OC)c(NC(=O)C(=O)NNC(=O)C23CC4CC(CC(C4)C2)C3)c1,0,11,-11,27,40*
O=C(N/N=C(\c1ccccc1)c1ccccn1)c1cccc([N+](=O)[O-])c1,-26,-3,-5,28,-1
O=C(COC(=O)C1CC1)Nc1ccc(Oc2ccccc2)cc1,-35*,-7,-13,u,4
Fc1ccc(CNC(=S)Nc2ccc(Cl)cc2Cl)cc1,-38*,-12,-19,88*,24
Cc1cccc(NC(=O)c2cc(-c3ccc4c(c3)OCCO4)on2)c1,-66*,-1,x,x,35*
Cc1cccn2c(=O)c3cc(C(=O)NCc4ccccc4Cl)sc3nc12,-1,1,x,x,0
COc1cccc(/C=C/C(=O)Nc2cccc(C(C)=O)c2)c1OC,12,-2,-16,90*,7
CC(=O)c1ccc(N2CCN(S(=O)(=O)c3ccc4c(c3)CC(=O)N4)CC2)cc1,15,-4,7,-5,1
O=S(=O)(Nc1ccc(C(F)(F)F)cc1)c1cccs1,-10,-12,6,1,1
O=C(c1ccccc1)N1CCN(Cc2ccccc2)CC1,-53*,-5,6,1,0
Cc1cc(C)c(NC(=O)Cn2c(=O)oc3cc(S(=O)(=O)N4CCCCCC4)ccc32)c(C)c1,-19,-3,x,x,3
CC(NC(=O)[C@@H](C)NC(=O)[C@@H]1Cc2ccccc2CN1C(=O)OC(C)(C)C)c1ccccc1 (stereo not given in full),-4,-2,-10,-3,2
O=C(NC1CCCc2c1cnn2-c1ccc(F)cc1F)c1cnccn1 (stereo not given),-4,7,-8,16,5
CCOC(=O)C(C(=O)N(C)C)c1ncc(C(F)(F)F)cc1Cl (stereo not given),-46*,3,u,2,0
COc1cc(CNC(=O)c2cnc(SC)nc2-c2ccccc2)cc(OC)c1OC,-15,4,x,x,-1
